Screening data (PubChem)
Hits are enriched below; roughly 19% of the tested compounds scored in any of these assays.
HT1080NT lethal: qHTS for induction of synthetic lethality in tumor cells producing 2HG: qHTS for the HT-1080-NT fibrosarcoma cell line; HT-1080-NT fibrosarcoma viability, CellTiter-Glo ATP luminescence, 48 h; Potency, µM (series often up to 46.1 µM), usual class: cytotoxic; hit rate 1.6% among 360,000; AID 686970, 2013;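 also: NT is the 2HG producing partner of a matched IDH1 knockdown line; nearly all actives have a fitted effect of over 55% in size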
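Compounds were tested in concentration-response format on HT-1080-NT cells for 48 hours at 37 degrees C. Cell viability came from CellTiter-Glo luminescence; curves were classified by r2, response magnitude and activity.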
HT1080 IDH1KD tx: qHTS for induction of synthetic lethality in tumor cells producing 2HG: qHTS for the HT-1080-IDH1KD cell line; HT-1080 IDH1 knockdown viability, ATP luminescence, 48 h; Potency, µM (highest dose often 46.1 µM), hits mostly cytotoxic; hit rate 2% among 360,000
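CellTiter-Glo luminescence after 48 h compound exposure at 37 degrees C of IDH1-knockdown HT-1080 cells in 5% FBS RPMI. %Activity scaled between DMSO wells and cell-free media wells, with curves fitted and assigned curve classes.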
DT40 TDP1 CPT: qHTS for Inhibitors of human tyrosyl-DNA phosphodiesterase 1 (TDP1): qHTS in cells in presence of CPT. chicken DT40 Tdp1-/-;hTDP1 cells + 20 nM CPT, ATP luminescence, 48 h. hit rate 12% among 420,000. AID 686979, 2013. Potency, µM (series often up to 46.2 µM), hits mostly inhibitors; also: nearly all actives have a fitted effect of over 55% in size
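Chicken DT40 Tdp1-/- cells stably complemented with human TDP1 were seeded at 400 cells/well in medium containing 20 nM camptothecin, exposed to pin-transferred compounds, and grown at 37 °C for at least 48 hr. Viability was read as ATP luminescence.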
TDP1 cell noCPT: qHTS for Inhibitors of human tyrosyl-DNA phosphodiesterase 1 (TDP1): qHTS in cells in absence of CPT. DT40 Tdp1-/- hTDP1 cells, no CPT, ATP luminescence, 48 h. Potency, µM (doses to about 46.2 µM), most hits filed as inhibitors. hit rate 15% among 420,000; also: nearly all actives have a fitted effect of over 55% in size
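Chicken DT40 Tdp1-/- cells stably complemented with human TDP1 were seeded at 400 cells/well with DMSO in place of 20 nM camptothecin. After compound pinning, cells grew at least 48 hr at 37 °C; viability read by CellTiter-Glo luminescence.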
IL1B secr inh: qHTS for Inhibitors of Inflammasome Signaling: IL-1-beta AlphaLISA Primary Screen; hit rate 4.7% among 360,000; AID 743279, 2014; activity change, % at 57.5 µM; THP-1 LPS/ATP IL-1B secretion, AlphaLISA, 16 h; hits give low values; in the data active = activity change below about -50%; inconclusive = mostly about -30% to -49%
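THP-1 cells pretreated 1 hr with compounds (up to 57.5 uM final), then stimulated with LPS (250 ng/mL final) plus ATP (1.25 mM final); secreted IL-1B measured by AlphaLISA after 16 hr, decreased signal indicating inhibition.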
Of the large screens only hits and unclear results are named; the others gave an inactive call; ! = a repeat was not active. Unless noted, calls follow the shape of the dose curve; as a rule, active = well fitted curve in the direction sought with a large enough effect; inconclusive = small, poorly fitted or top-dose-only effect, or another doubt; inactive = no such curve, though single readings can be large; an effect the other way counts as inactive or inconclusive.

CC(C)(C)c1cc(C(=O)NNc2cc(C(F)(F)F)ccc2Cl)n(Cc2ccccc2)n1	HT1080NT lethal inconclusive, HT1080 IDH1KD tx inconclusive, DT40 TDP1 CPT inconclusive, TDP1 cell noCPT 20.6µM, IL1B secr inh -80.2
CCN(CC(=O)Nc1c(F)cccc1F)C(=O)c1ccc(Cl)c(S(=O)(=O)N2CCCC2)c1	none
O=C(c1cccc(F)c1)N1CCC2(CCN(Cc3cc(C(F)(F)F)cc(C(F)(F)F)c3)CC2)CC1	DT40 TDP1 CPT inconclusive, TDP1 cell noCPT 18µM (no result: HT1080NT lethal, HT1080 IDH1KD tx, IL1B secr inh)
CCn1c(C)[n+](Cc2ccccc2)c2ccc(Cl)cc21	DT40 TDP1 CPT 10µM, TDP1 cell noCPT 12µM
O=C1c2ccccc2C(=O)c2cc(S(=O)(=O)Nc3ccccc3)ccc21	DT40 TDP1 CPT 15µM, TDP1 cell noCPT 21µM
CN(Cc1ccccc1)C(=O)c1ccc(NC(=O)Cc2cccc(NC(=O)C3CCCN(C(=O)C4CCC4)C3)c2)cc1 (stereo unspecified)	DT40 TDP1 CPT inconclusive
Cc1ccsc1CNC(=O)C1(C)CCCN1CC(C)C (stereo unspecified)	DT40 TDP1 CPT 14.6µM, TDP1 cell noCPT inconclusive
COc1ccc2cc(CN(Cc3ccco3)C(c3nnnn3C3CCCCC3)C(C)C)c(=O)[nH]c2c1 (stereo unspecified)	DT40 TDP1 CPT 23µM, TDP1 cell noCPT inconclusive
COc1ccccc1N1CCN(C(=O)c2cnn(C(C)(C)C)c2C2CCN(C(=O)OC(C)(C)C)CC2)CC1	DT40 TDP1 CPT 16µM (no result: HT1080NT lethal, HT1080 IDH1KD tx, IL1B secr inh)
O=C(CCC1N=C2c3ccccc3N=C(SCC(=O)Nc3ccc(F)cc3)N2C1=O)NCc1ccco1 (stereo unspecified)	TDP1 cell noCPT inconclusive (no result: HT1080NT lethal, HT1080 IDH1KD tx, IL1B secr inh)
Cc1ccc(C(=O)/C=C/c2cn(CC(O)CN3CCOCC3)c3ccccc23)cc1 (stereo unspecified)	HT1080NT lethal inconclusive, HT1080 IDH1KD tx inconclusive, DT40 TDP1 CPT inconclusive, TDP1 cell noCPT inconclusive, IL1B secr inh -82
CCc1ccccc1NC(=O)c1ccc(-n2c(C)ccc2C)cc1	HT1080NT lethal inconclusive, HT1080 IDH1KD tx inconclusive, DT40 TDP1 CPT inconclusive, TDP1 cell noCPT inconclusive, IL1B secr inh -83
COc1ccc(CCNCc2c(OC)ccc3ccccc23)cc1OC	HT1080NT lethal inconclusive, HT1080 IDH1KD tx inconclusive, DT40 TDP1 CPT 16.4µM, TDP1 cell noCPT inconclusive, IL1B secr inh inconclusive
CCOc1ccc(C(=O)Nc2ccc(Cl)c(-c3nc4cc(C)cc(C)c4o3)c2)cc1	none (no result: HT1080NT lethal, HT1080 IDH1KD tx, IL1B secr inh)
Cc1[nH]c(C)c2c(=O)n(Cc3ccc(Cl)cc3)ncc12	none
O=C(Nc1ccc(S(=O)(=O)NCCc2ccccc2)cc1)c1ccncc1	DT40 TDP1 CPT 18.4µM, TDP1 cell noCPT inconclusive
COc1ccc(Cl)cc1S(=O)(=O)N1CCCC(C(=O)NCc2ccncc2)C1 (stereo unspecified)	none
CCN(CC(=O)Nc1ccc(OC)cc1)CC(=O)Nc1ccc(Cl)cc1F	none
CCOc1ccc(C(=O)Nc2ccc3oc(-c4ccc(C)cc4C)nc3c2)cc1Br	DT40 TDP1 CPT inconclusive, TDP1 cell noCPT 13µM (no result: HT1080NT lethal, HT1080 IDH1KD tx, IL1B secr inh)
Cc1ccc(C(=O)C2CCN(CC(=O)Nc3ccc4c(c3)OCCO4)CC2)cc1	TDP1 cell noCPT inconclusive
O=C(Nc1cccc(-c2nc3cccnc3s2)c1)c1cccc(Br)c1	DT40 TDP1 CPT 8.2µM, TDP1 cell noCPT 8.2µM (no result: HT1080NT lethal, HT1080 IDH1KD tx, IL1B secr inh)
O=c1[nH]c(CN2CCc3ccccc3C2)nc2ccccc12	DT40 TDP1 CPT inconclusive
COC(=O)c1sc(NC(=O)c2c(C)noc2C)nc1C	none
COc1ccc2nc(Nc3sc4c(c3C(N)=O)CCCC4)sc2c1	DT40 TDP1 CPT 16µM, TDP1 cell noCPT inconclusive, IL1B secr inh -100
CCOC(=O)c1ccccc1NS(=O)(=O)c1ccc(OCC)cc1	HT1080NT lethal 7.08µM, HT1080 IDH1KD tx 2.24µM, DT40 TDP1 CPT 7.94µM, TDP1 cell noCPT 12.6µM
Cc1cc(C)nc(N/N=C2/CCCC/C2=C\c2ccccc2)n1	HT1080NT lethal inconclusive, HT1080 IDH1KD tx inconclusive, DT40 TDP1 CPT 2.1µM, TDP1 cell noCPT 1.2µM, IL1B secr inh inconclusive
COc1ccc(CN2CCc3c(c(=O)n4ncc(C(=O)N5CCN(c6ccccc6OC)CC5)c4n3C)C2)cc1	DT40 TDP1 CPT 16µM, TDP1 cell noCPT 12µM (no result: HT1080NT lethal, HT1080 IDH1KD tx, IL1B secr inh)
CCCCn1nnnc1C(c1cccs1)N1CCN(C/C=C/c2ccccc2)CC1 (stereo unspecified)	HT1080NT lethal inconclusive, HT1080 IDH1KD tx inconclusive, DT40 TDP1 CPT 21µM, TDP1 cell noCPT 23µM
CCc1ccc(CNc2ccc(N3CCN(C(C)=O)CC3)cc2)cc1	HT1080 IDH1KD tx inconclusive, TDP1 cell noCPT 18µM
Cc1cc(C(=O)Nc2ccccc2N2CCOCC2)no1	none
C[C@@H](CO)NC(=O)[C@H]1O[C@@H](n2cnc3c(N)ncnc32)[C@H](O)[C@@H]1O	none
CCOc1cc(C(=O)OCC(=O)NC(C)c2ccccc2)ccc1OCC(=O)N1CCOCC1 (stereo unspecified)	none
O=C(NCc1ccc2c(c1)OCO2)c1nc(S(=O)(=O)Cc2ccccc2)ncc1Cl	HT1080NT lethal 16.4µM, HT1080 IDH1KD tx 16.4µM, DT40 TDP1 CPT 2.59µM, TDP1 cell noCPT 4.11µM, IL1B secr inh -104.1
Cc1cc(NC(=O)CSc2nnc(-c3ccc(O)cc3)o2)no1	none
O=C(/C=C/c1ccc(Cl)c([N+](=O)[O-])c1)Nc1cccc(NC(=O)c2ccco2)c1	HT1080NT lethal inconclusive, HT1080 IDH1KD tx inconclusive, DT40 TDP1 CPT inconclusive, TDP1 cell noCPT inconclusive, IL1B secr inh -99
COc1ccc(-c2cc(C(=O)NCC3CCCO3)c3cc(C(C)C)ccc3n2)cc1 (stereo unspecified)	DT40 TDP1 CPT 16µM, TDP1 cell noCPT inconclusive, IL1B secr inh inconclusive
COc1ccc(S(=O)(=O)N2CCOCC2)cc1NC(=O)COC(=O)CC1CC2CCC1C2 (stereo unspecified)	none
Cc1nc(CN2CCN(C(=O)CC3(c4ccccc4Cl)CC(=O)N(C)C3=O)CC2)cs1 (stereo unspecified)	none (no result: HT1080NT lethal, HT1080 IDH1KD tx, IL1B secr inh)
CN(C(=O)CSc1nc2ccccc2n1C)C1CCS(=O)(=O)C1 (stereo unspecified)	none
O=C(CN1CSCC1=O)N1CCN(S(=O)(=O)c2cccc(F)c2)CC1	none
CCn1nc(NC(=O)c2ccco2)c2cc3cc(C)ccc3nc21	DT40 TDP1 CPT inconclusive, TDP1 cell noCPT inconclusive, IL1B secr inh -50
S=C(NCCSCc1ccccc1Cl)Nc1ccccc1	HT1080 IDH1KD tx inconclusive, DT40 TDP1 CPT inconclusive, TDP1 cell noCPT inconclusive
O=C(Nc1nc2ccc(SC(F)F)cc2s1)c1ccc(NS(=O)(=O)c2ccc(F)c(F)c2)cc1	HT1080NT lethal inconclusive, HT1080 IDH1KD tx inconclusive, DT40 TDP1 CPT inconclusive, TDP1 cell noCPT inconclusive
CCOC(=O)c1ccc(NC(=S)N2CCSC2c2c(F)cc(F)cc2F)cc1 (stereo unspecified)	DT40 TDP1 CPT 23µM, TDP1 cell noCPT 26µM
COCc1cc(=O)[nH]c(SCCS(=O)(=O)c2ccc(C)cc2)n1	none
O=C(CSc1nc2nn(-c3ccccc3)c(=O)c-2c2n1CCCCC2)NCCc1ccccc1	IL1B secr inh inconclusive
Cn1nc([N+](=O)[O-])nc1Sc1cccc2cccnc12	DT40 TDP1 CPT 6.51µM, TDP1 cell noCPT 20.6µM
